Unmarked numbers belong to inactive results. The call rests on the fitted dose curve; in most records, active means well fitted activation curve with a large enough effect; inconclusive means small, poorly fitted or top-dose-only effect; inactive means no such curve, though single readings can be large or run the other way.
The compounds below were run against Cytochrome P450 3A4 (Homo sapiens) (UniProt P08684) (assay: qHTS Assay for Activators of Cytochrome P450 3A4 (AID 885; further: nearly all actives have a fitted effect of over 65% in size)). Conditions: recombinant CYP3A4, Luciferin-PPXE luminescence, 60 min; series mostly up to 57.1 µM; activity change, positive = activation: at the top concentration.
Sequence of Cytochrome P450 3A4 (Homo sapiens) (P08684 whole entry, looked up): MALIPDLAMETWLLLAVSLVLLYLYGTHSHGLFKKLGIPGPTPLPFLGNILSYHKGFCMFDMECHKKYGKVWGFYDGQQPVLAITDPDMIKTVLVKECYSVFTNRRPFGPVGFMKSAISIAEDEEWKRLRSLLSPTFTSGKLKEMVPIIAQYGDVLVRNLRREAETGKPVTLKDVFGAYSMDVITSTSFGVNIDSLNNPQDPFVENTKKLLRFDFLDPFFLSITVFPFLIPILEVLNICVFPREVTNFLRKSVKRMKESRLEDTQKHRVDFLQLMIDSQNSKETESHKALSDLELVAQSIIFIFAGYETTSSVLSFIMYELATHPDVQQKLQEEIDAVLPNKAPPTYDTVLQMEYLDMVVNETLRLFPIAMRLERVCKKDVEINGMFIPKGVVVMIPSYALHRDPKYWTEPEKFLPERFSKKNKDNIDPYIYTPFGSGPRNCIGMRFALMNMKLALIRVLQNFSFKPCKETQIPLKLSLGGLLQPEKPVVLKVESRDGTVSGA
Outline: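 CYP3A4 activity: Luciferin-PPXE O-dealkylation, 25uM substrate, 200mM KPO4, RT throughout. Read-out is luciferase luminescence; higher values reflect activation.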

SMILES | activity change, positive = activation [%]
Cc1cccc(CNc2ncncc2-c2ccccc2C(F)(F)F)c1 | -79.2
COc1ccccc1-c1ccc2ncnc(N(C)C)c2c1 | -84
COc1cccc(Nc2ncc3nc(C)c(=O)n(CCC#N)c3n2)c1 | -99.5
COc1ccc2[nH]cc(CCNc3ncnc4ccc(-c5ccc(C(=O)N(C)C)cc5)cc34)c2c1 | -98.6
CN(C)Cc1ccccc1-c1ccc2ncnc(NCc3ccccc3)c2c1 | -67.4
Cc1cccc(CNc2cc(-c3ccc(C(=O)N(C)C)cc3)ncn2)c1 | -73.7
COc1ccc2[nH]cc(CCNc3cc(-c4ccoc4)ncn3)c2c1 | -88.2
CN(C)Cc1ccccc1-c1nc(N(C)Cc2ccco2)c2ccccc2n1 | -38.4
Cc1cccc(CNc2nc(-c3ccoc3)nc3ccccc23)c1 | -94.9
CNc1nc(-c2ccccc2OC)nc2ccccc12 | -50.8
COc1ccccc1-c1cncnc1NCc1cccc(C)c1 | -100
c1ccc2c(Nc3ccncc3)nc(-c3ccoc3)nc2c1 | -72.6
COCC(=O)N1CCC2(CCN(Cc3ccncc3)CC2)CC1 | -35.7
CS(=O)(=O)Nc1cccc(-c2nc(N3CCOCC3)c3ccccc3n2)c1 | -83.6
Cc1cccc(CNc2nc(-c3cccc(NS(C)(=O)=O)c3)nc3ccccc23)c1 | -100
CNc1ncnc2ccc(-c3ccccc3OC)cc12 | -70.3
COc1ccc2[nH]cc(CCNc3ncnc4ccc(-c5ccccc5CN(C)C)cc34)c2c1 | -79.1
COCCNc1nc(-c2cccc(OC)c2)nc2ccccc12 | -80.8
CN(C)c1ccc(-c2cc(NCc3cccnc3)ncn2)cc1 | -80.7
